Experimental data: PubChem BioAssay (NCI)
This is part of a sample that, as a whole, favours compounds with a hit. Of some 79,000 tested, about 15% had one in any assay. Activity calls are given as the source filed them. Rule as the data show it: active = growth inhibition above about 70%; inactive = the rest.

Columns and labels:
[1] = NCI Yeast Anticancer Drug Screen. Data for the rad52 strain (AID 147);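 also: 0% = growth of vehicle-treated control cultures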; conditions: S. cerevisiae rad52 mutant growth inhibition, hits give high values
Procedure, shortened: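 Genetically altered yeast (DNA damage repair defect) treated with compound; inhibition calculated relative to vehicle.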

[2] = NCI Yeast Anticancer Drug Screen. Data for the wt1 strain (AID 149);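 also: 0% = growth of vehicle-treated wt1 cultures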; conditions: S. cerevisiae wt1 strain (SPY 50644) growth inhibition, hits give high values
Procedure, shortened: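 Using yeast strain wt1, compound-induced growth inhibition was determined against vehicle-treated cultures.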

[3] = NCI Yeast Anticancer Drug Screen. Data for the rad50EPP+ strain (AID 151);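 also: 0% = growth of vehicle-treated control cultures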; conditions: S. cerevisiae rad50 mutant strain, hits give high values
Procedure, shortened: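 Strain rad50EPP+; compound exposure; % growth inhibition vs vehicle.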

[4] = NCI Yeast Anticancer Drug Screen. Data for the mgt1 strain (AID 153); conditions: S. cerevisiae mgt1 mutant growth inhibition, hits give high values
Procedure, shortened: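 Read-out: yeast growth inhibition vs vehicle control. Strain mgt1, drawn from a panel altered in DNA damage repair or cell cycle control.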

[5] = NCI Yeast Anticancer Drug Screen. Data for the rad50 strain (AID 155);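 also: 0% = growth of vehicle-only cultures of the same strain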; conditions: S. cerevisiae rad50 strain growth inhibition, hits give high values
Procedure, shortened: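 Relative growth inhibition (compound vs vehicle) was measured in yeast with a defined repair-gene alteration.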

[6] = NCI Yeast Anticancer Drug Screen. Data for the mec2-1 strain (AID 157); conditions: S. cerevisiae mec2-1 strain, hits give high values
Procedure, shortened: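 Cells of the genetically defined mec2-1 yeast strain are incubated with test compound. Inhibition of growth is calculated against vehicle-treated controls.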

[7] = NCI Yeast Anticancer Drug Screen. Data for the rad14 strain (AID 159);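 also: 0% = growth of vehicle-treated control cultures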; conditions: S. cerevisiae rad14 strain growth inhibition, hits give high values
Procedure, shortened: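 Screen for anticancer potential: a yeast strain altered in DNA damage repair is grown with compound, and reduced growth is quantified against vehicle controls.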

[8] = NCI Yeast Anticancer Drug Screen. Data for the sgs1 mgt1 strain (AID 161);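 also: 0% = growth of cultures given vehicle only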; conditions: S. cerevisiae sgs1 mgt1 strain, hits give high values
Procedure, shortened: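 Inhibition of yeast growth, normalised to vehicle-treated controls, is reported for a strain bearing genetic alterations in DNA damage repair.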

[9] = NCI Yeast Anticancer Drug Screen. Data for the CLN2oe strain (AID 163);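 also: 0% = growth of vehicle-only control cultures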; conditions: S. cerevisiae CLN2oe strain, hits give high values
Procedure, shortened: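 Strain altered in cell-cycle control, incubated with compound; growth compared to solvent-treated controls.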

[10] = NCI Yeast Anticancer Drug Screen. Data for the cln2 rad14 strain (AID 165);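 also: 0% = growth equal to vehicle treated cultures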; conditions: S. cerevisiae cln2 rad14 strain, hits give high values
Procedure, shortened: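 The screen exposed genetically defined yeast (cln2 rad14) to test compounds and scored growth inhibition relative to vehicle-treated controls.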

[11] = NCI Yeast Anticancer Drug Screen. Data for the bub3 strain (AID 167); conditions: S. cerevisiae bub3 mutant strain, hits give high values
Procedure, shortened: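 Screening used yeast with an engineered genetic alteration affecting cell cycle control. Compound-exposed cultures were compared with vehicle cultures, and reduced growth was taken as inhibition.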

[12] = NCI Yeast Anticancer Drug Screen. Data for the wt2 strain (AID 169);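 also: 0% = growth of vehicle-treated yeast cultures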; conditions: S. cerevisiae wt2 strain growth inhibition, hits give high values
Procedure, shortened: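 Steps: yeast strain treated with compound; growth recorded; inhibition calculated relative to cultures given vehicle alone.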

[13] = NCI Yeast Anticancer Drug Screen. Data for the mlh1 strain (AID 171);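 also: 0% = growth of vehicle-treated control cultures of the same strain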; conditions: S. cerevisiae mlh1 strain growth inhibition, hits give high values
Procedure, shortened: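 Yeast screen: mutant strain plus compound, growth scored against vehicle control wells.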

[14] = NCI Yeast Anticancer Drug Screen. Data for the sgs1 strain (AID 173);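 also: 0% = growth of vehicle-only control cultures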; conditions: S. cerevisiae sgs1 mutant, hits give high values
Procedure, shortened: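 Inhibition of yeast growth served as the measure. The mutant strain was treated with each compound, and growth was normalised to cultures receiving vehicle alone.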

[15] = NCI Yeast Anticancer Drug Screen. Data for the mlh1 rad18 strain (AID 175); conditions: S. cerevisiae mlh1 rad18 strain growth inhibition, hits give high values
Procedure, shortened: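 Compound-treated yeast growth, normalised to vehicle controls. Strain bears defined DNA repair mutations.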

[16] = NCI Yeast Anticancer Drug Screen. Data for the rad18 strain (AID 177); conditions: S. cerevisiae rad18 mutant growth inhibition, hits give high values
Procedure, shortened: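 Inhibition values reflect reduced yeast growth compared with vehicle-treated controls, using a strain engineered with a DNA damage repair defect.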

[17] = at 5.0 µM (retest, dose inferred, filed as 0.5)
[18] = at 50.0 µM (retest, dose inferred, filed as 5.0)

Measured: growth inhibition

Oc1cccnc1[Se]
active: [1]; at 33.0 µM 99% | [1]; at 100.0 µM 99% | [2]; at 100.0 µM 99% | [3]; at 33.0 µM 74% | [3]; at 100.0 µM 96% | [4]; at 100.0 µM 99% | [5]; at 33.0 µM 98% | [5]; at 50.0 µM 99% | [5]; at 100.0 µM 99% | [6]; at 50.0 µM 97.5% | [6]; at 100.0 µM 98% | [7]; at 33.0 µM 95% | [7]; at 100.0 µM 99% | [8]; at 50.0 µM 95.3% | [10]; at 50.0 µM 99% | [11]; at 50.0 µM 99.2% | [12]; at 33.0 µM 97% | [12]; at 100.0 µM 99% | [13]; at 33.0 µM 98% | [13]; at 100.0 µM 99% | [14]; at 33.0 µM 98% | [14]; at 100.0 µM 99% | [15]; at 50.0 µM 98% | [16]; at 33.0 µM 94% | [16]; at 100.0 µM 99%
inactive: [1]; at 1.2 µM 4% | [1]; at 3.7 µM 7% | [1]; at 11.0 µM 55% | [2]; at 1.2 µM -2% | [2]; at 3.7 µM -3% | [2]; at 11.0 µM -4% | [2]; at 33.0 µM 46% | [3]; at 1.2 µM 1% | [3]; at 3.7 µM 9% | [3]; at 11.0 µM 33% | [4]; at 1.2 µM -4% | [4]; at 3.7 µM -3% | [4]; at 11.0 µM -2% | [4]; at 33.0 µM 68% | [5]; at 1.2 µM 2% | [5]; at 3.7 µM 6% | [5]; [17] -15% | [5]; at 11.0 µM 60% | [5]; [18] 55% | [6]; at 1.2 µM -3% | [6]; at 3.7 µM -5% | [6]; [17] -2% | [6]; at 11.0 µM -3% | [6]; at 33.0 µM 38% | [6]; [18] -10% | [7]; at 1.2 µM 1% | [7]; at 3.7 µM 1% | [7]; at 11.0 µM 5% | [8]; [17] -10% | [8]; [18] 4% | [9]; at 1.2 µM -3% | [9]; at 3.7 µM 3% | [9]; at 11.0 µM -8% | [9]; at 33.0 µM 2% | [9]; at 100.0 µM 37% | [10]; [17] 7% | [10]; [18] 6% | [11]; at 1.2 µM -6% | [11]; at 3.7 µM -7% | [11]; [17] -21% | [11]; at 11.0 µM -13% | [11]; at 33.0 µM -5% | [11]; [18] -18% | [11]; at 100.0 µM 63% | [12]; at 1.2 µM -5% | [12]; at 3.7 µM -9% | [12]; at 11.0 µM -15% | [13]; at 1.2 µM -2% | [13]; at 3.7 µM 2% | [13]; at 11.0 µM 11% | [14]; at 1.2 µM -1% | [14]; at 3.7 µM 21% | [14]; at 11.0 µM 11% | [15]; [17] 7% | [15]; [18] 59% | [16]; at 1.2 µM -2% | [16]; at 3.7 µM 3% | [16]; at 11.0 µM 20%

C[C@]12CC[C@H](O)CC1=CC[C@@H]1[C@@H]2CC[C@]2(C)C(=O)CC[C@@H]12
active: [1]; at 100.0 µM 90% | [2]; at 100.0 µM 87% | [4]; at 100.0 µM 96% | [5]; at 33.0 µM 78% | [5]; [18] 98% | [5]; at 50.0 µM 88.5% | [5]; at 100.0 µM 91% | [6]; at 33.0 µM 79% | [6]; [18] 98% | [6]; at 50.0 µM 87.8% | [6]; at 100.0 µM 90% | [7]; at 33.0 µM 77% | [7]; at 100.0 µM 96% | [8]; [18] 80% | [8]; at 50.0 µM 88.1% | [9]; at 100.0 µM 94% | [10]; [18] 75% | [10]; at 50.0 µM 88.5% | [11]; at 33.0 µM 72% | [11]; [18] 78% | [11]; at 50.0 µM 86.2% | [11]; at 100.0 µM 92% | [13]; at 100.0 µM 97% | [14]; at 33.0 µM 77% | [14]; at 100.0 µM 97% | [15]; [18] 99% | [15]; at 50.0 µM 87.7% | [16]; at 33.0 µM 78% | [16]; at 100.0 µM 95%
inactive: [1]; at 1.2 µM -54% | [1]; at 3.7 µM -47% | [1]; at 11.0 µM -46% | [1]; at 33.0 µM 69% | [2]; at 1.2 µM -44% | [2]; at 3.7 µM -65% | [2]; at 11.0 µM -70% | [2]; at 33.0 µM 50% | [3]; at 1.2 µM -64% | [3]; at 3.7 µM 4% | [3]; at 11.0 µM 0% | [3]; at 33.0 µM 36% | [3]; at 100.0 µM 65% | [4]; at 1.2 µM -65% | [4]; at 3.7 µM -68% | [4]; at 11.0 µM -62% | [4]; at 33.0 µM 52% | [5]; at 1.2 µM -73% | [5]; at 3.7 µM -41% | [5]; [17] 58% | [5]; at 11.0 µM -57% | [6]; at 1.2 µM -94% | [6]; at 3.7 µM -71% | [6]; [17] 56% | [6]; at 11.0 µM -66% | [7]; at 1.2 µM -57% | [7]; at 3.7 µM -52% | [7]; at 11.0 µM -39% | [8]; [17] -7% | [9]; at 1.2 µM -16% | [9]; at 3.7 µM 2% | [9]; at 11.0 µM 8% | [9]; at 33.0 µM 54% | [10]; [17] 64% | [11]; at 1.2 µM -23% | [11]; at 3.7 µM -36% | [11]; [17] 20% | [11]; at 11.0 µM -17% | [13]; at 1.2 µM -51% | [13]; at 3.7 µM -81% | [13]; at 11.0 µM -49% | [13]; at 33.0 µM 37% | [14]; at 1.2 µM -75% | [14]; at 3.7 µM -56% | [14]; at 11.0 µM -65% | [15]; [17] 37% | [16]; at 1.2 µM -29% | [16]; at 3.7 µM -24% | [16]; at 11.0 µM -7%
